These results are taken from PubChem BioAssay.

Broadly, the inhibition is the relative decrease from the control value, in per cent.

Results filed as inconclusive are left out. Activity calls are given as the source filed them.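 How the source made its calls, unless noted: active means inhibition above the screen-wide mean plus 3 SD, about 51%; inactive means the rest.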

A short description of assay [1]: rapamycin-like changes in RPL19A-GFP expression – cell-based, S. cerevisiae, multiplex flow cytometry, primary screen (AID 1862; in the data active means percent of DMSO control GFP below about 86%;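 further: lower values mimic rapamycin by blocking the RPL19A rise seen in DMSO cells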). Particulars: S. cerevisiae RPL19A-GFP strain, flow cytometry fluorescence, 3 h; at 10 µM; stronger effect = lower value.
A short description of assay [2]: TOR pathway GLN3 branch reporter MEP2-GFP changes – S. cerevisiae, multiplex flow cytometry, primary screen (AID 1867;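 active means GFP response, as percent of the DMSO control, above the screen-wide mean plus 3 SD, about 139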;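 further: median GFP channel fluorescence of barcode-gated MEP2-GFP cells measured by flow cytometry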). Particulars: S. cerevisiae MEP2-GFP strain, 3 h, at 10 µM, stronger effect = higher value, 100% means same as DMSO wells. On the technique in general: A flow cytometer gives signals particle by particle.
The nature of assay [3]: TOR pathway RTG branch CIT2 reporter changes – S. cerevisiae, GFP fusion, multiplex flow cytometry, primary screen (AID 1870;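 active means percent response above a set limit, the screen-wide mean plus 3 SD, cut at about 130% in these data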;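 further: barcoded CIT2-GFP strain pooled with four other GFP strains with rapamycin as positive control; median GFP fluorescence per well over plate mean of DMSO wells so 100% = DMSO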). Particulars: S. cerevisiae CIT2-GFP expression, 3 h, at 10 µM, stronger effect = higher value.
A short description of assay [4]: TOR pathway LAP4-GFP level changes – S. cerevisiae, multiplex flow cytometry, primary screen (AID 1873;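 active means GFP signal, as percent of the solvent control, above the screen mean plus 3 SD, about 149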). Particulars: S. cerevisiae LAP4-GFP expression, 3 h, at 10 µM, stronger effect = higher value.
Assay [5] is described as follows: yeast AGP1-GFP level changes, GLN3 branch – cell-based, multiplex flow cytometry, S. cerevisiae, primary screen (AID 1887;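 active means GFP signal above the screen-wide mean plus 3 SD, that is over about 124.5% of the solvent control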;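 further: AGP1-GFP fusion strain of S. cerevisiae within a five-strain barcoded multiplex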). Particulars: 3 h, at 10 µM, stronger effect = higher value.
The nature of assay [6]: reduced mouse 2C T cell binding to pMHC/ICAM-1 vesicles – MLPCN validation set, flow cytometry, LFA-1/ICAM-1 modulator project, pilot screen (AID 2523;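 active means response below a set limit, under 55% cells CD8-positive and vesicle-bound, and CD8 cells' 90th-percentile brightness under 279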;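 on vesicle binding response: mean PE anti-B7-1 fluorescence of CD8+ cells relative to row control; 100% = QL9-loaded vesicles with DMSO vehicle in the same plate row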). Particulars: 2C mouse CD8+ T cells, at 7 µM, stronger effect = lower value; double positive events: measured here: CD8+/vesicle+ event percentage.
For assay [7], the target named is Integrin beta-1 (Homo sapiens) + Integrin alpha-4 (Homo sapiens) (UniProt P13612+P05556). Kind of assay: alpha4beta1 integrin LIBS antibody binding reduction – U937 cells, HUTS-21 mAb, flow cytometry, validation set, VLA-4 allosteric modulator project, pilot screen (AID 2674;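 active means inhibition above 50%, about 3 SD of the validation set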;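 further: antibody binding induced by the VLA-4 ligand LDV present at three times its Kd; 0% = LDV ligand with antibody and no compound and 100% = antibody without LDV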). Particulars: HUTS-21 LIBS mAb binding, at 6.7 µM, stronger effect = higher value, binding induced by LDV ligand.

The nature of assay [8]: calorie-restriction mimetic ROS inhibitors, yeast – validation compound set, pilot screen (AID 2706;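 active means superoxide response below 65% of plate, a cut near 3 SD across the whole screen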;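 further: yeast exposed to compound for one week at 30 degrees C before staining; 100% = mean of all compound wells on the same plate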). Particulars: S. cerevisiae aging, superoxide DHE fluorescence; at 10 µM, stronger effect = lower value.
Assay [9] addresses Beta-adrenergic receptor kinase 1 (Homo sapiens) (UniProt P25098). Put plainly: GRK2 binders displacing RNA aptamer, biochemical, validation, human GRK2, bead flow cytometry (AID 488806;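 active means aptamer binding inhibition above 30%, about 3 SD of noise from non-fluorescent compounds; inactive means inhibition at or below 30%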). Particulars: bead-bound GRK2, FAM-aptamer displacement, at 10 µM, stronger effect = higher value.
Assay [10] addresses Beta-2 adrenergic receptor (Homo sapiens) (UniProt P07550). Kind of assay: agonist-induced loss of surface beta2AR – cell-based, FAP fluorogen, flow cytometry, validation set, pilot screen (AID 504459;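 active means percent response above 42, roughly 3 SD of non-fluorescent test compounds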;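 further: agonist-driven loss of surface beta2AR via internalization measured by FAP dye flow cytometry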). Particulars: Am2.2-beta2AR cells, at 10 µM, stronger effect = higher value.
Assay [11] addresses AP-2 complex subunit beta (Homo sapiens) (UniProt P63010). Put plainly: beta-arrestin/AP2 interaction blockers – biochemical, validation set, GST-AP2 beads, flow cytometry, pilot screen (AID 504541;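 active means inhibition above 54%, about 3 SD of non-fluorescent compounds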;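 further: AP2 carries R879A mutation and is captured from E. coli lysate; bead-bound FITC arrestin peptide fluorescence measuring arrestin peptide binding to AP2; 0% = DMSO wells and 100% = excess unlabeled arrestin peptide control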). Particulars: FITC arrestin peptide, at 10 µM, stronger effect = higher value, AP2 beta2 appendage fragment, R879A mutant.
Assay [12] is described as follows: cytosolic pH regulators acting via V-ATPase – S. cerevisiae, pHLuorin, HTS validation (AID 504600; in the data active means response above about 15%;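 further: plate controls were DMSO for no effect and reference compound for full effect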). Particulars: V-ATPase proton transport, at 10 µM, stronger effect = higher value.
In assay [13] the test system is anti-desmoglein-3 scFv antibody binding to human DSG3. Kind of assay: blockers of pathogenic pemphigus antibody–desmoglein-3 binding – biochemical, validation compound set, bead-based, flow cytometry, pilot screen (AID 588368;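 active means binding below the plate cutoff, the plate median minus 3 SD, with a reading above zero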;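 further: signal is the median channel fluorescence of bead-bound GFP antibody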). Particulars: Protein G beads, DSG3-Fc, scFv-GFP binding, at 10 µM, stronger effect = lower value.
Assay [14] has as its target ATP-binding cassette sub-family B member 6 (Homo sapiens) (UniProt Q9NP58). Kind of assay: blockers of ABCB6-driven porphyrin uptake – K562-ABCB6 cells, flow cytometry, validation set, pilot screen (AID 588550).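 Further: 0% = DMSO wells and 100% = benzethonium chloride 70 µM positive control.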 Particulars: K562-ABCB6 porphyrin accumulation, 1 h, at 10 µM, stronger effect = higher value.
The nature of assay [15]: AML differentiation inducers, ER-HoxA9 marrow cells – cell-based, GFP/MAC1 double positive, flow cytometry, validation set, primary screen (AID 588685;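 active means differentiation response of at least 50%, scaled between solvent and reference control, from cells with both markers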;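 further: compound exposure lasts four days before antibody staining and flow analysis; 0% = DMSO wells and 100% = 5 µM fulvestrant positive control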). Particulars: stronger effect = higher value, normalized: vehicle 0, fulvestrant 100.
Assay [16] in a line: Nile Red efflux blockade in pump-expressing yeast – validation compound set, multiplex, phenotypic, pilot screen (AID 588506;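 active means efflux inhibition above 0.42, the validation set average plus 4 SD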;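 further: Nile Red retained in cells so higher fluorescence means more efflux inhibition; 0 = negative control wells and 1 = enniatin B 25 µM full block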). Particulars: S. cerevisiae pump-expressing triplex, Nile Red efflux flow cytometry; at 10 µM; stronger effect = higher value; the pumps come from Candida albicans.

Sequence of Integrin beta-1 (Homo sapiens) + Integrin alpha-4 (Homo sapiens) (P05556 whole entry, looked up): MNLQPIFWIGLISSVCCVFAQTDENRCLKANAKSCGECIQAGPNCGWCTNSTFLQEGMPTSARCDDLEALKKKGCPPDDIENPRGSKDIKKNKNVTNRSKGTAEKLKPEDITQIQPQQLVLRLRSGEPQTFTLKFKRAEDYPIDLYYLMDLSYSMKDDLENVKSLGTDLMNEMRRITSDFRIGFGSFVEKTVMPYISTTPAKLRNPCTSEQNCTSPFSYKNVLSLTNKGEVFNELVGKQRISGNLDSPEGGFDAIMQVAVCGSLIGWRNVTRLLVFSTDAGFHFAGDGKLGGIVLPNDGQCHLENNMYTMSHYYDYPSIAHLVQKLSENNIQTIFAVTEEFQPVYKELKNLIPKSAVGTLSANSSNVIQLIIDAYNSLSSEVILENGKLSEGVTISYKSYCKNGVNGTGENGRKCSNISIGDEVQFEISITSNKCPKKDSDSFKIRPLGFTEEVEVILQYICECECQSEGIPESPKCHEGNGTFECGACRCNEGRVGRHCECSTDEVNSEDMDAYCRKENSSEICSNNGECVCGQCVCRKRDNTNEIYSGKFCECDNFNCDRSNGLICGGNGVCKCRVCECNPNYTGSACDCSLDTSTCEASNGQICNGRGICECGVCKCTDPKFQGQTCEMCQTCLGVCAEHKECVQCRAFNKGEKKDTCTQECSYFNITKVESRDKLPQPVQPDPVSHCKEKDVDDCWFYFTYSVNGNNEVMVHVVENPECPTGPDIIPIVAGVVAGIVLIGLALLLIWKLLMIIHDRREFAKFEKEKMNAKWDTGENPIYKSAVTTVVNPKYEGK
Sequence of Integrin beta-1 (Homo sapiens) + Integrin alpha-4 (Homo sapiens) (P13612 whole entry, looked up): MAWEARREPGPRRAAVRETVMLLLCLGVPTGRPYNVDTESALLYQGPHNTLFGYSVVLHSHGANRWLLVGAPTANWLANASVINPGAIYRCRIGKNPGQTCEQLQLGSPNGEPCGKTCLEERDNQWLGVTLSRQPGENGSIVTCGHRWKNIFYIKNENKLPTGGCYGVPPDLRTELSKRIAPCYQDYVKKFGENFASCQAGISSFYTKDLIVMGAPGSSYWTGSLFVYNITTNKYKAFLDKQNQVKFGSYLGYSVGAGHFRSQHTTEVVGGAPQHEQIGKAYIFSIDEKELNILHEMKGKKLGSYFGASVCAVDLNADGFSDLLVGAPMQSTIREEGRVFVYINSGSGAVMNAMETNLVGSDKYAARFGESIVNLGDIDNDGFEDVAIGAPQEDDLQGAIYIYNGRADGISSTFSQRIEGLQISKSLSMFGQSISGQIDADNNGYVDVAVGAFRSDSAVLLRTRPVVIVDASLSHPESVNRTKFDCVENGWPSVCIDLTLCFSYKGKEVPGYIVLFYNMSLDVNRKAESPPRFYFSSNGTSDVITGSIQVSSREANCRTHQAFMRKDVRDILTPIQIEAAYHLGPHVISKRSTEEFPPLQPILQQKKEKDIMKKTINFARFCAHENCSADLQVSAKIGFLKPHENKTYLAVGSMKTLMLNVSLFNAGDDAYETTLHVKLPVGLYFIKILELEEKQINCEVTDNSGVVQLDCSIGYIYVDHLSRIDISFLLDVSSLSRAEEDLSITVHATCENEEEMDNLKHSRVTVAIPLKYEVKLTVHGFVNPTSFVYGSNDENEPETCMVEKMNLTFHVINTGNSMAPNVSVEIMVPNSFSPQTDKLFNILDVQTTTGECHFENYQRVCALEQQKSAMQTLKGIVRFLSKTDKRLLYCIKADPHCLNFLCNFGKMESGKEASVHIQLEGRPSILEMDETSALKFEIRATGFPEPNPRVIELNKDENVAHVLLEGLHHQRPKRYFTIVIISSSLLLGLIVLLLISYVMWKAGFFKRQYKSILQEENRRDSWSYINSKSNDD
Sequence of AP-2 complex subunit beta (Homo sapiens) (P63010 whole entry, looked up, the tested form may be a part, one chain of several): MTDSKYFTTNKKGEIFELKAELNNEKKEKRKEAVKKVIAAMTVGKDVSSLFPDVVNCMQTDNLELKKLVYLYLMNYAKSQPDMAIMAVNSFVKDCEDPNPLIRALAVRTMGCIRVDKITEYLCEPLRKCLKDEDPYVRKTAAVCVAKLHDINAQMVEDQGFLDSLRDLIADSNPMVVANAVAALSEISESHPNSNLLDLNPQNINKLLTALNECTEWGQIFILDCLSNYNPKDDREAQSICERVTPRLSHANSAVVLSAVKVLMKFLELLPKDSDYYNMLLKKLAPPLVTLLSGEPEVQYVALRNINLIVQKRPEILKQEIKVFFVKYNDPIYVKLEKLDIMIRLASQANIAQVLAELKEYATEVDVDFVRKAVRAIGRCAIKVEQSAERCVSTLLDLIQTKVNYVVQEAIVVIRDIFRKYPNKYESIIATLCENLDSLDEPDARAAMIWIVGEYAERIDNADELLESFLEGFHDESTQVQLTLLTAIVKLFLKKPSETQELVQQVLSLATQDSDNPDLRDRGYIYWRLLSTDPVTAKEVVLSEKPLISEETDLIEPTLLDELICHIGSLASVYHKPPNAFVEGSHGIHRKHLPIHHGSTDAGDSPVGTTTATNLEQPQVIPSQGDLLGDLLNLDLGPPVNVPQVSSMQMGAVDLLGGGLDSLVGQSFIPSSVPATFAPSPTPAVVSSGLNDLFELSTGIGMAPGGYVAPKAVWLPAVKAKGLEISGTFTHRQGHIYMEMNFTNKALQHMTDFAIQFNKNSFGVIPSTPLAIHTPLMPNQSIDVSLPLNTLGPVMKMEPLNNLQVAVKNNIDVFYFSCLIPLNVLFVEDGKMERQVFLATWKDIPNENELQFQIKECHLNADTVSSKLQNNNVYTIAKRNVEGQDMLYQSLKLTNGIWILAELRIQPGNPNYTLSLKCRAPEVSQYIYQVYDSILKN
Sequence of Beta-adrenergic receptor kinase 1 (Homo sapiens) (P25098 whole entry, looked up): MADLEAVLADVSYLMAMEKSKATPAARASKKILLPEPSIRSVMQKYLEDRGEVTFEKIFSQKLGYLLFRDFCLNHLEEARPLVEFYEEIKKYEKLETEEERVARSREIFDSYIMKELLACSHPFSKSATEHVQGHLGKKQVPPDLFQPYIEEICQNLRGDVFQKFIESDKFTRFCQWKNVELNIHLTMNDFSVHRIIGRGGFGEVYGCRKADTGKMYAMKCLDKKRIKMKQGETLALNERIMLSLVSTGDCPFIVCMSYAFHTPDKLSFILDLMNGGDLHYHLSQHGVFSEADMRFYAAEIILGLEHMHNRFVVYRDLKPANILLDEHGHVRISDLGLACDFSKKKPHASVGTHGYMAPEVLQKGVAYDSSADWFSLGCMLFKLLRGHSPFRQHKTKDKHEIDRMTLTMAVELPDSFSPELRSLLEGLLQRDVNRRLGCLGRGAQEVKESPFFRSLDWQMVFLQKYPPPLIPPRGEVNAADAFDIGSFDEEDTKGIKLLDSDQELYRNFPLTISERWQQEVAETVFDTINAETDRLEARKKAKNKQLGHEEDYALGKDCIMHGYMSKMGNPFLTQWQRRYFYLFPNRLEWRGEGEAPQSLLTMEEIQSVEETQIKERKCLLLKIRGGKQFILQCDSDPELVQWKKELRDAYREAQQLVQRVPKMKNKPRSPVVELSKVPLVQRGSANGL
Sequence of Beta-2 adrenergic receptor (Homo sapiens) (P07550 whole entry, looked up): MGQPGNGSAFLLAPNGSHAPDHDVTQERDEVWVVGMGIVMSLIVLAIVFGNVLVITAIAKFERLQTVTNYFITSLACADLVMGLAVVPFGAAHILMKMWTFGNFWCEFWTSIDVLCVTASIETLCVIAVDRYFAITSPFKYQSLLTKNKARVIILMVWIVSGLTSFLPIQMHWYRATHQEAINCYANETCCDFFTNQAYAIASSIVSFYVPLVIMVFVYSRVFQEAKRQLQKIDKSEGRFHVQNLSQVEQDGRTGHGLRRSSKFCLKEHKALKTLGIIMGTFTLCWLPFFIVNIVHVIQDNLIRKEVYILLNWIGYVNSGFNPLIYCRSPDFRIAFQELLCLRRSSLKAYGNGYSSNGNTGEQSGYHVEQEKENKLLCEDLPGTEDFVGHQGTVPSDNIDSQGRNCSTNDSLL
Sequence of ATP-binding cassette sub-family B member 6 (Homo sapiens) (Q9NP58 whole entry, looked up): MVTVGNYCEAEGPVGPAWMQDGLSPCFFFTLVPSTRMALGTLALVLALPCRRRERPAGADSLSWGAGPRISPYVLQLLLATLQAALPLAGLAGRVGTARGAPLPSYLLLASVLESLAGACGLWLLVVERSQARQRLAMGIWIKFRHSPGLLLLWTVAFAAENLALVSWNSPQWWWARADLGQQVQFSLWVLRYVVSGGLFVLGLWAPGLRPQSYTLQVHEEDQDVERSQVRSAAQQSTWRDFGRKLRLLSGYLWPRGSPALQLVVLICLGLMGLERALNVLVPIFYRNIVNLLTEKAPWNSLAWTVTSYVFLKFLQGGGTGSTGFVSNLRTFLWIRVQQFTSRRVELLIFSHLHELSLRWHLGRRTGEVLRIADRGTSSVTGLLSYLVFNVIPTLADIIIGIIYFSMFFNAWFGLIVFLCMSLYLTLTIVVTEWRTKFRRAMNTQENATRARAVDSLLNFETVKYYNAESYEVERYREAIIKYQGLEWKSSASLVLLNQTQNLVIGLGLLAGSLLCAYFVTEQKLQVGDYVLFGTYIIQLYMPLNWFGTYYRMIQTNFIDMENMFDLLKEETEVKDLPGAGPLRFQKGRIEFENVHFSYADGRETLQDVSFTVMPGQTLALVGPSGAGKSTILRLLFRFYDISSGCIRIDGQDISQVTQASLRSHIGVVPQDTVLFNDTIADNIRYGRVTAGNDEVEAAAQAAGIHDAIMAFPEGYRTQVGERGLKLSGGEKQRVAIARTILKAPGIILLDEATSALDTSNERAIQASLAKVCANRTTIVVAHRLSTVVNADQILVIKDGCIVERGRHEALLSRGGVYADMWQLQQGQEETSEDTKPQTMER

`CN1CCC(=C2c3ccccc3CC(=O)c3sccc32)CC1`: the percent of DMSO control GFP in [1] is 101% (inactive). Besides, the GFP response vs DMSO in [2] was 101% (inactive); in [4], 94.8% (inactive). In addition, the percent response of DMSO control in [3] is 108% (inactive). For the same compound, the GFP response, % of DMSO in assay [5] is 101% (inactive). In assay [6], the double positive events was 62.4%. The vesicle binding response in assay [6] was 136% (inactive). The inhibition in assay [7] was -3.77% (inactive); in assay [11], -10.2% (inactive); in [14] it was 4% (inactive). Moreover, the superoxide response (% of plate) in [8] is 96.5% (inactive). Moreover, the aptamer binding inhibition in [9] is -2% (inactive). In addition, the response is 11.7% (inactive) in [10] and 1.45% (inactive) in [12]. Further, the binding (% of control) in assay [13] was 105% (inactive). For the same compound, the differentiation response in assay [15] is -14.8% (inactive).

On to `CC1(C(=O)O)CCC(C(=O)NC2CCCCCC2)C1(C)C` (stereo unspecified), for which the percent of DMSO control GFP in [1] is 103% (inactive). The GFP response vs DMSO is 106% (inactive) in assay [2] and 110% (inactive) in assay [4]. Moreover, the percent response of DMSO control in [3] was 93.9% (inactive). Further, in [5], the GFP response, % of DMSO was 100% (inactive). The same compound gave a double positive events in assay [6] of 67.7%. Also, the vesicle binding response in assay [6] is 157% (inactive). Also, the inhibition in [7] is 28.3% (inactive); in assay [11], -8.9% (inactive); in assay [14], 7% (inactive). The superoxide response (% of plate) in [8] was 99.3% (inactive). The aptamer binding inhibition in assay [9] is 3% (inactive). Further, the response in assay [10] is 10.4% (inactive); in assay [12] it was -1.45% (inactive). Moreover, in assay [13], the binding (% of control) is 102% (inactive). Moreover, in assay [16], the efflux inhibition (fraction of control) is -0.54 (inactive). In assay [15], the differentiation response was -5.68% (inactive).

As for `COc1ccc2c(c1)CC[C@@H]1[C@@H]2CC[C@]2(C)C(=O)CC[C@@H]12`, the percent of DMSO control GFP in [1] is 102% (inactive). The GFP response vs DMSO in assay [2] is 102% (inactive); in assay [4] it was 133% (inactive). Also, in assay [3], the percent response of DMSO control was 98.6% (inactive). In addition, the GFP response, % of DMSO in assay [5] was 104% (inactive). The double positive events in [6] came out at 58.2%. Further, the vesicle binding response in [6] was 122% (inactive). In addition, the figures for the inhibition in [7], in [11] and in [14] were -7.79% (inactive), -2.71% (inactive) and 3% (inactive), respectively. Besides, the superoxide response (% of plate) in assay [8] is 98.6% (inactive). Besides, the aptamer binding inhibition in [9] was -1% (inactive). Besides, the response in assay [10] is -15.3% (inactive); in assay [12], 109% (active). The binding (% of control) in [13] was 102% (inactive). In [15], the differentiation response is -0.18% (inactive).

For the compound `COc1cc2c(cc1OC)-c1cc(OCc3ccccc3Cl)nc(=O)n1CC2`, in assay [1], the percent of DMSO control GFP was 98.8% (inactive). Also, the GFP response vs DMSO in [2] is 98.9% (inactive); in [4] it was 99.4% (inactive). Also, the percent response of DMSO control in [3] was 101% (inactive). Also, the GFP response, % of DMSO in [5] was 97.5% (inactive). This compound also registered a double positive events in [6] of 57.7%. The vesicle binding response in [6] is 172% (inactive). The inhibition in assay [7] is 9.09% (inactive); in assay [11], 4.7% (inactive); in assay [14], 4% (inactive). Further, the superoxide response (% of plate) in [8] was 97.5% (inactive). In addition, in [9], the aptamer binding inhibition is 4% (inactive). In addition, the response in assay [12] was -7% (inactive). Further, the binding (% of control) in assay [13] is 99.8% (inactive). Besides, in assay [16], the efflux inhibition (fraction of control) was 0.06 (inactive). For the same compound, the differentiation response in assay [15] is -18% (inactive).

As for `CC(C)CN1CC(C(=O)O)CC1=O` (stereo unspecified), the percent of DMSO control GFP in [1] was 96.1% (inactive). Moreover, the figures for the GFP response vs DMSO in assay [2] and in [4] were 101% (inactive) and 104% (inactive), respectively. In addition, the percent response of DMSO control in [3] is 96% (inactive). In addition, the GFP response, % of DMSO in [5] is 102% (inactive). For the same compound, in [6], the double positive events came out at 56%. Besides, the vesicle binding response in [6] is 66.5% (inactive). For the same compound, the inhibition in [7] was 1.12% (inactive); in assay [14], 4% (inactive). In [8], the superoxide response (% of plate) was 102% (inactive). Besides, the aptamer binding inhibition in [9] is 0% (inactive). For the same compound, the figures for the response in [10] and in [12] were -5.23% (inactive) and -1.05% (inactive), respectively. Moreover, the binding (% of control) in assay [13] is 104% (inactive). For the same compound, in assay [16], the efflux inhibition (fraction of control) was -0.57 (inactive). For the same compound, in assay [15], the differentiation response was 5.73% (inactive).
